# Compounds without any hit were thinned out: in the full panel of roughly 83,000, 20% have a hit.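 In brief: 96-well plates, 48 h treatment, single concentration, percent growth endpoint.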 Values without a mark were called inactive. Calls of active or inactive are those of the source. Rule for the calls: active = growth percent below 10; inactive = the rest.
# How the values were obtained:
# Test in all cases: NCI-60 one-dose screen, 48 h (100 = growth as untreated, 0 = no growth, -100 = all killed)
# Conditions in all cases: 10 µM unless noted
# [1] = test system: DU-145 prostate
# [2] = test system: K-562 leukemia
# [3] = test system: MALME-3M melanoma
# [4] = test system: MDA-MB-231 breast
# [5] = test system: RXF 393 renal
# [6] = test system: SF-268 CNS
# [7] = test system: SF-295 CNS
# [8] = test system: SF-539 CNS
# [9] = test system: UACC-257 melanoma
# [10] = test system: M14 melanoma
SMILES,growth [1],growth [2],growth [3],growth [4],growth [5],growth [6],growth [7],growth [8],growth [9],growth [10]
COc1c(B(O)O)cccc1-c1cc(C)c2c(ccc3[nH]ncc32)n1,80.8%,99.4%,179%,22.1%,7.05% (active),62.7%,87.8%,25.2%,126%,131%
CCc1ccc(CCCC(=O)O)cc1,102%,98.9%,107%,100%,112%,102%,98.5%,103%,106%,94.2%
O=C(Nc1nc(-c2ccc(Cl)cc2)nc2c1sc(=S)n2-c1ccccc1)C(F)(F)F,37.5%,57.2%,21.2%,37.5%,29%,36.1%,7.16% (active),8.63% (active),51.1%,40.3%
Cc1[nH]c(=O)[nH]c(=O)c1Br,125%,98.3%,119%,99.3%,115%,95.2%,98.4%,114%,88.1%,107%
CCCOC(=O)Nc1nc2ccc(SCC(C)C)cc2s1,57.8%,20.8%,38.7%,62.7%,28.2%,52.7%,32.4%,26.9%,58.7%,34%
O=C(Nc1nc2cc(C(=O)N3CCN(C(c4ccccc4)c4ccccc4)CC3)ccc2o1)c1ccc(NC2CCCCC2)c([N+](=O)[O-])c1,61.9%,47%,68.7%,75%,74.9%,58.2%,42.1%,59.9%,62.2%,58.2%
O=C1Nc2ccccc2/C1=C/c1cccn1CCCCn1c2ccccc2c(=O)c2ccccc21,94.2%,59.5%,91.9%,64.7%,88.1%,83.1%,101%,93%,105%,85.1%
CC1=NC2=Nn3c(c4cnn(-c5ccccc5)c4n/c3=N\N)NN2C(c2ccccc2)=C1,105%,102%,87.9%,88.7%,74%,96.1%,90.7%,94.7%,101%,93.1%
Cc1cc(C(=O)Nc2ncc(Cc3cccc(C(F)(F)F)c3)s2)c2ccccc2n1,57.4%,7.79% (active),26.8%,56.4%,31.1%,37.2%,15.1%,21.9%,43.3%,3.81% (active)
CC1(C)COB(OCC(C)(C)COB2OCC(C)(C)CO2)OC1,103%,106%,93.8%,112%,123%,100%,97.4%,98.3%,98.6%,105%
COc1ccc(Nc2ncc(Br)c(NCCCNC(=O)c3cccs3)n2)cc1,35.6%,28%,55.4%,31.2%,-26.7% (active),13.2%,52.4%,14.8%,105%,50.2%
Ic1ccc(OCCCCn2ccnc2)cc1,81.2%,37.6%,1.9% (active),68.6%,67.1%,83.3%,77.9%,83.8%,64.3%,49.6%
COc1cc2c(c(OC)c1OC)CCC(c1cccc(NC(=O)c3ccc(Br)cc3)c1)O2 (stereo not given),87.9%,49.7%,80.4%,82.6%,89%,78.6%,66.9%,97.3%,69.6%,81.3%
Nc1n[nH]c2cccc(C#Cc3cccc(C(=O)Nc4cc(C(F)(F)F)cc(C(F)(F)F)c4)c3)c12,91.5%,4.87% (active),53.4%,51.9%,50.5%,68.8%,77.9%,53.3%,71.6%,34.1%
